{"source": "paper PMC7826789", "about": "(International Journal of Molecular Sciences, 2021);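 further: KINOMEscan scanMAX binding as percent activity remaining versus control; lower means stronger binding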", "data": [{"tested_on": "CASK", "conditions": "Compound Concentration (nM):1000", "units": {"Percent Control": "%"}, "values": [{"smiles": "C/C(Nc1ccc(S(N)(=O)=O)cc1)=C1/C(=O)Nc2ccccc21", "note": "[GW335962X]", "Percent Control": 87}, {"smiles": "Cl.O=S1CCN(Cc2ccc(-c3ccc4ncnc(Nc5ccc(OCc6ccccc6)c(F)c5)c4c3)o2)CC1", "note": "[GW576924A]", "Percent Control": 100}, {"smiles": "CN(C)c1cc2c(Nc3ccc4c(cnn4Cc4ccccc4)c3)ncnc2cn1", "note": "[GW282974X]", "Percent Control": 100}, {"smiles": "CCn1c(-c2nonc2N)nc2c(C#CC(C)(C)O)nc(OCCNC)cc21.Cl", "note": "[GSK949675]", "Percent Control": 100}, {"smiles": "CC(C)COC(=O)c1ccc2c(c1)/C(=C/Nc1ccc(S(N)(=O)=O)cc1)C(=O)N2", "note": "[GW416981X]", "Percent Control": 95}, {"smiles": "CC1=C(C(=O)Nc2ccc3[nH]ncc3c2)C(c2ccc(Cl)c(Cl)c2)CC(=O)N1", "note": "(stereo not shown) [GSK299115A]", "Percent Control": 96}, {"smiles": "NS(=O)(=O)c1ccc(N/N=C2\\C(=O)Nc3ccc(Cl)cc32)cc1", "note": "[GW280670X]", "Percent Control": 100}, {"smiles": "COc1cc(C=NNc2ncnc3c2cnn3-c2ccccc2)ccc1O", "note": "[GW513184X]", "Percent Control": 64}, {"smiles": "COc1cc2ncnc(Nc3ccc4c(cnn4Cc4ccccc4)c3)c2cc1OC.Cl", "note": "[GW282449A]", "Percent Control": 93}, {"smiles": "COC(=O)Nc1nc2ccc(Oc3ccc(NC(=O)Nc4cc(C(F)(F)F)ccc4F)cc3)cc2s1.Cl", "note": "[GW693917A]", "Percent Control": 93}, {"smiles": "NS(=O)(=O)c1ccc(N/N=C2\\C(=O)Nc3ccc(C(=O)NCc4ccncc4)cc32)cc1", "note": "[GW300657X]", "Percent Control": 78}, {"smiles": "Cl.O=C(Nc1ccc(Oc2ccc3[nH]c(NC(=O)c4ccco4)nc3c2)cc1)Nc1cc(C(F)(F)F)ccc1F", "note": "[GW683134A]", "Percent Control": 100}, {"smiles": "COc1ccccc1-c1cc(/C=C2\\C(=O)Nc3ncc(Br)cc32)cc(Br)c1O", "note": "[GW442130X]", "Percent Control": 100}, {"smiles": "CN1CCN(C(=O)c2ccc(NC(=O)Nc3ccc(N(C)c4ccnc(Nc5ccc(CS(C)(=O)=O)cc5)n4)cc3)cc2)CC1.Cl", "note": "[GW830263A]", "Percent Control": 85}, {"smiles": "Cc1cc(O)cc(C)c1/C=C/c1cncc(C(N)=O)c1", "note": "[GW435821X]", "Percent Control": 77}]}, {"tested_on": "T1, CDC2L1", "T1 construct": "gene CDK11B", "conditions": "Compound Concentration (nM):1000", "units": {"Percent Control": "%"}, "values": [{"smiles": "O=C(Nc1n[nH]c2nc(-c3ccc(O)cc3)c(Br)cc12)C1CC1", "note": "[SB-725317]", "Percent Control": 100}, {"smiles": "COc1cccc(-c2c[nH]c3c(N/N=C/c4ccncc4)ncnc23)c1", "note": "[GW814408X]", "Percent Control": 81}, {"smiles": "Cl.O=C(O[C@H]1CN[C@H](C#Cc2cc3ncnc(Nc4ccc5c(cnn5Cc5ccccc5)c4)c3s2)C1)N1CCOCC1", "note": "[GSK200398A]", "Percent Control": 87}, {"smiles": "CCS(=O)(=O)c1ccc(OC)c(Nc2ncc(-c3cccc(OC)c3)o2)c1", "note": "[GW580509X]", "Percent Control": 100}, {"smiles": "COc1ccc2cc(-c3c(-c4ccncc4)nc(-c4ccc(S(C)(=O)=O)cc4C)n3C)ccc2c1", "note": "[SB-633825]", "Percent Control": 92}, {"smiles": "COc1ccc(COc2ccc(Cc3cnc(N)nc3N)cc2OC)cc1", "note": "[GW632580X]", "Percent Control": 97}, {"smiles": "C[C@@H](Oc1cc(-n2cnc3ccc(OC4CCN(C)CC4)cc32)sc1C(N)=O)c1ccccc1Cl", "note": "[GSK579289A]", "Percent Control": 97}, {"smiles": "CCS(=O)(=O)c1ccc(OC)c(Nc2ncc(-c3cccc(F)c3)o2)c1", "note": "[GW621970X]", "Percent Control": 100}, {"smiles": "COc1cc(N2CCN(C(C)C)CC2)ccc1Nc1nc(Nc2ccc(F)cc2C(=O)NC[C@@H](O)CO)c2cc[nH]c2n1", "note": "[GSK1392956A]", "Percent Control": 100}, {"smiles": "COc1cc2ncn(-c3cc(O[C@H](C)c4ccccc4Cl)c(C(N)=O)s3)c2cc1OC", "note": "[GSK237701A]", "Percent Control": 100}, {"smiles": "Cl.O=C(Nc1ccc(Oc2ccc3[nH]c(NC(=O)c4ccccc4)nc3c2)cc1)Nc1cc(C(F)(F)F)ccc1F", "note": "[GW709042A]", "Percent Control": 92}, {"smiles": "COc1cc(C)c(N(C)C(=O)CN(C)C)cc1Nc1nc(Nc2cccc(F)c2C(N)=O)c2cc[nH]c2n1", "note": "[GSK2219385]", "Percent Control": 100}, {"smiles": "CCc1ccc(Oc2nccc(-c3c(-c4ccc(F)cc4)ncn3C3CCNCC3)n2)cc1", "note": "[SB-242719]", "Percent Control": 89}, {"smiles": "CC1=C(C(=O)Nc2ccc3[nH]ncc3c2)C(c2ccc3ccccc3c2)CC(=O)N1", "note": "(stereo not shown) [GSK270822A]", "Percent Control": 100}, {"smiles": "Nc1ncnc2occ(-c3ccc(NC(=O)Nc4cc(C(F)(F)F)ccc4F)cc3)c12", "note": "[GW770249X]", "Percent Control": 99}, {"smiles": "O=C1Nc2ccc(C(=O)c3ccco3)cc2C1=Cc1cc(Cl)c(O)c(Cl)c1", "note": "[GW406108X]", "Percent Control": 100}, {"smiles": "COc1ccc2[nH]c3c4[nH]c5ccc(OC)cc5c4c4c(c3c2c1)C(=O)NC4=O", "note": "[GW296115X]", "Percent Control": 90}, {"smiles": "CN(C)CCNC(=O)Nc1ccc(N(C)c2ccnc(Nc3ccc(CS(C)(=O)=O)cc3)n2)cc1.Cl", "note": "[GW830900A]", "Percent Control": 100}, {"smiles": "Cl.c1ccc(Cc2nc3ccc(Nc4ncnc5ccccc45)cc3[nH]2)cc1", "note": "[GR269666A]", "Percent Control": 100}, {"smiles": "COc1ccc2c(-c3ccnc(Nc4cccc(OC(F)(F)F)c4)n3)cnn2n1", "note": "[GW810372X]", "Percent Control": 100}, {"smiles": "COc1cccc(-n2ncc3c(N/N=C/c4ccncc4)ncnc32)c1", "note": "[GW784752X]", "Percent Control": 100}, {"smiles": "COc1cc(/C=N/Nc2ncnc3[nH]ncc23)ccc1O", "note": "[GW578748X]", "Percent Control": 100}, {"smiles": "NS(=O)(=O)c1ccc(N/N=C2\\C(=O)Nc3ccc(C(=O)NCCc4c[nH]cn4)cc32)cc1", "note": "[GW300660X]", "Percent Control": 100}, {"smiles": "NS(=O)(=O)c1ccc(N/N=C2\\C(=O)Nc3ccc(-c4cnco4)cc32)cc1", "note": "[GW276655]", "Percent Control": 100}, {"smiles": "NS(=O)(=O)c1ccc(Nc2ncc(-c3ccccc3)o2)cc1", "note": "[GW572399X]", "Percent Control": 100}, {"smiles": "C/C(Nc1ccc(S(N)(=O)=O)cc1)=C1/C(=O)Nc2ccccc21", "note": "[GW335962X]", "Percent Control": 100}, {"smiles": "Cl.O=S1CCN(Cc2ccc(-c3ccc4ncnc(Nc5ccc(OCc6ccccc6)c(F)c5)c4c3)o2)CC1", "note": "[GW576924A]", "Percent Control": 100}, {"smiles": "CN(C)c1cc2c(Nc3ccc4c(cnn4Cc4ccccc4)c3)ncnc2cn1", "note": "[GW282974X]", "Percent Control": 100}, {"smiles": "CCn1c(-c2nonc2N)nc2c(C#CC(C)(C)O)nc(OCCNC)cc21.Cl", "note": "[GSK949675]", "Percent Control": 100}, {"smiles": "CC(C)COC(=O)c1ccc2c(c1)/C(=C/Nc1ccc(S(N)(=O)=O)cc1)C(=O)N2", "note": "[GW416981X]", "Percent Control": 100}, {"smiles": "CC1=C(C(=O)Nc2ccc3[nH]ncc3c2)C(c2ccc(Cl)c(Cl)c2)CC(=O)N1", "note": "(stereo not shown) [GSK299115A]", "Percent Control": 100}, {"smiles": "NS(=O)(=O)c1ccc(N/N=C2\\C(=O)Nc3ccc(Cl)cc32)cc1", "note": "[GW280670X]", "Percent Control": 100}, {"smiles": "COc1cc(C=NNc2ncnc3c2cnn3-c2ccccc2)ccc1O", "note": "[GW513184X]", "Percent Control": 100}, {"smiles": "COc1cc2ncnc(Nc3ccc4c(cnn4Cc4ccccc4)c3)c2cc1OC.Cl", "note": "[GW282449A]", "Percent Control": 100}, {"smiles": "COC(=O)Nc1nc2ccc(Oc3ccc(NC(=O)Nc4cc(C(F)(F)F)ccc4F)cc3)cc2s1.Cl", "note": "[GW693917A]", "Percent Control": 98}, {"smiles": "NS(=O)(=O)c1ccc(N/N=C2\\C(=O)Nc3ccc(C(=O)NCc4ccncc4)cc32)cc1", "note": "[GW300657X]", "Percent Control": 100}, {"smiles": "Cl.O=C(Nc1ccc(Oc2ccc3[nH]c(NC(=O)c4ccco4)nc3c2)cc1)Nc1cc(C(F)(F)F)ccc1F", "note": "[GW683134A]", "Percent Control": 100}, {"smiles": "COc1ccccc1-c1cc(/C=C2\\C(=O)Nc3ncc(Br)cc32)cc(Br)c1O", "note": "[GW442130X]", "Percent Control": 100}, {"smiles": "CN1CCN(C(=O)c2ccc(NC(=O)Nc3ccc(N(C)c4ccnc(Nc5ccc(CS(C)(=O)=O)cc5)n4)cc3)cc2)CC1.Cl", "note": "[GW830263A]", "Percent Control": 67}, {"smiles": "Cc1cc(O)cc(C)c1/C=C/c1cncc(C(N)=O)c1", "note": "[GW435821X]", "Percent Control": 100}]}]}
